This is a sample that favours compounds with a hit; in the whole collection about 3.8% have one here.
Nrf2 block: Nrf2 qHTS screen for inhibitors; A549 ARE-Fluc reporter, luciferase luminescence, 18-24 h; Potency, µM (doses to about 46 µM), for the others: at the highest dose activity change, negative = inhibition, hits mostly inhibitors; hit rate 2.1% among 360,000; AID 504444, 2011; further: on the % scale 0 is the no-effect control and ±100 the full control effect; nearly all actives have a fitted effect of over 60% in size
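Reporter: ARE-Fluc in A549. Exposure: 18-24 h, 37 °C, 5% CO2, 5% FBS OPTI-MEM. Readouts: fluorescent cytotoxicity (CellTiter-Fluor), then luminescent Nrf2 signal after BugLite.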
ELG1 repair inh: qHTS screen for small molecules that inhibit ELG1-dependent DNA repair in human embryonic kidney (HEK293T) cells expressing luciferase-tagged ELG1 | HEK293T ELG1-luciferase reporter, luminescence, 16 h; DNA damage induced by 5-fluorouridine | hit rate 2.3% among 330,000 | Potency, µM (series often up to 46.1 µM), for inactives: at the highest dose activity change, negative = inhibition, hits mostly inhibitors | AID 504467, 2011; further: on the % scale 0 is the no-effect control and ±100 the full control effect; nearly all actives have a fitted effect of over 55% in size
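Overnight (16 hr) co-exposure of 2,000 cells/well to 5-fluorouridine and compound at 37 °C preceded detection. Luciferase was quantified via ONE-Glo luminescence; loss of signal denotes inhibition.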
A549 viability: Nrf2 qHTS screen for inhibitors: counterscreen for cytotoxicity; A549 ARE-Fluc cells, CellTiter-Fluor viability, 18-24 h; Potency, µM (top dose mostly 46 µM), for the others: at the top dose activity change, negative = cytotoxicity, most hits filed as inhibitors; hit rate 0.16% among 390,000; AID 504648, 2011; further: on the % scale 0 is the no-effect control and ±100 the full control effect
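A549 ARE_Fluc cells in 5% FBS OPTI-MEM were exposed to compounds in concentration-response for 18-24 h at 37 deg C. Viability was read by CellTiter-Fluor fluorescence (Ex 405/Em 525) after 30 min, before the luciferase read.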
IDH1 R132H inh: qHTS for Inhibitors of mutant isocitrate dehydrogenase 1 (IDH1): qHTS; hit rate 0.093% among 390,000; Potency, µM (series often up to 76.6 µM), for the others: at the top dose activity change, negative = inhibition, hits mostly inhibitors; AID 602179, 2012; IDH1-R132H enzyme, NADPH consumption, diaphorase/resazurin fluorescence; further: on the % scale 0 is the no-effect control and ±100 the full control effect; nearly all actives have a fitted effect of over 65% in size
Target sequence (O75874 whole entry R132H, stated change not applied): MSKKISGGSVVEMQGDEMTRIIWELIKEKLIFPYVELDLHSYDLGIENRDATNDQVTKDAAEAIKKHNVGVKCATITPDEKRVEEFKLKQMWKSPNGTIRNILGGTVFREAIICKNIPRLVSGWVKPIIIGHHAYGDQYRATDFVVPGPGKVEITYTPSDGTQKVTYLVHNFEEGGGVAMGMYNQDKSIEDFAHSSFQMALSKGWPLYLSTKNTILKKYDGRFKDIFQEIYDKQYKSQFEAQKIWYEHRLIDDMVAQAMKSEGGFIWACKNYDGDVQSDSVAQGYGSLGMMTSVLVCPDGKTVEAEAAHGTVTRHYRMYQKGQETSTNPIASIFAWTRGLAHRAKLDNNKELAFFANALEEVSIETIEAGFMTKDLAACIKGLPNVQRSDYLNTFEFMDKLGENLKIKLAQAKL
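IDH1-R132H (0.5 ug/mL dispensed) in pH 7.5 Tris buffer was preincubated 30 min with compound, then given a substrate mix of 0.016 mM NADPH and 2 mM alpha-KG for 80 min at room temperature; remaining NADPH was read by diaphorase/resazurin fluorescence.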
Nrf2 ARE act: qHTS of Nrf2 Activators | AID 624171, 2012 | Potency, µM (titrated, usually from 46.1 µM), without a hit: top-dose activation, hits mostly activators | hit rate 0.31% among 410,000 | AREc32 ARE-luciferase reporter (MCF7-derived line), luminescence, 24 h; further: % of control where 0% means no effect; nearly all actives have a fitted effect of over 65% in size
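AREc32 cells carrying an ARE-driven firefly luciferase reporter were seeded at 1000 cells/well in OPTI-MEM with 5% FBS, then exposed to compound for 24 hr at 37 deg C. Luminescence was read with Steady-Glo after 30 min at RT.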
Numbers without * were called inactive; ? = inconclusive; . = no result shown; [ ] = remark or other dose. The call rests on the fitted dose curve; in most records, active means well fitted curve in the direction sought with a large enough effect; inconclusive means small, poorly fitted or top-dose-only effect, or another doubt; inactive means no such curve, though single readings can be large; an effect the other way counts as inactive or inconclusive. Potency means the concentration at half of the fitted maximal effect.

SMILES	Nrf2 block	ELG1 repair inh	A549 viability	IDH1 R132H inh	Nrf2 ARE act
Cc1ccc(C(C)C)c(OCC(=O)Nc2cc(-c3nc4ccccc4[nH]3)ccc2C)c1	6.5µM*	.	9.2µM*	.	0%
CC1CCN(S(=O)(=O)c2nnc(NC(=O)c3cccc(Br)c3)s2)CC1	-11%	.	5%	35%	0%
CC(=O)N1CCc2cc(S(=O)(=O)NC(Cc3ccccc3)C(=O)Nc3cccc(C)c3)ccc21 (stereo not drawn)	-23%	.	9%	30%	-1%
COc1ccc(NC(=O)CN(C)C(=O)CCc2ccccc2)cc1	-5%	2%	-5%	13%	0%
c1cc2c(cn1)cnc1cscc12	?	8.2µM*	-2%	0%	0%
CCCCN(CC)CCCNC(=O)Cn1nc(CC)n2c(cc3sccc32)c1=O	9%	.	7%	-2%	0%
O=C(c1ccc2c(=O)n(CCc3ccccc3)c(=O)[nH]c2c1)N1CCN(c2ccccc2)CC1	?	-5%	1%	-1%	4%
Cc1cccc(CC(Cc2nc3ccccc3[nH]2)c2nc3ccccc3[nH]2)c1 (stereo not drawn)	26µM*	?	?	-1%	12%
CN1CC(c2ccccc2)C2(SC(=S)N(Cc3ccco3)C2=O)C12C(=O)Nc1ccccc12 (stereo not drawn)	12µM*	?	?	-1%	3%
C[C@H]1CN([C@@H](C)CO)C(=O)c2cccc(NC(=O)Nc3ccc(C(F)(F)F)cc3)c2O[C@@H]1CN(C)S(=O)(=O)c1ccc(Cl)cc1	?	-3%	?	-4%	-5%
COc1ccc(N2CCN(C(=O)C3CCN(S(=O)(=O)c4cn(C)cn4)CC3)CC2)cc1	.	.	3%	-7%	1%
CCN(CC)S(=O)(=O)c1cc(NC(=O)c2cc(-c3ccccn3)nc3ccccc23)ccc1C	?	8.2µM*	0%	0%	0%
CC(=O)Nc1ccc(-c2csc(N/N=C(/C)c3ccccc3)n2)cc1	9%	21µM*	-4%	-1%	3%
Nc1nc(NCc2ccc(Cl)cc2)c2[nH]cnc2n1	5%	.	14%	.	.
Cc1sc2ncnc(N3CCC(C(=O)NNC(=O)c4ccccc4Cl)CC3)c2c1C	16µM*	?	-6%	7%	-1%
Cc1ccc(Nc2c(-c3ccc(C)s3)nc3cccc(C)n23)cc1	?	.	-2%	.	.
COc1ccc(-c2csc(NC(=O)Cc3cc(OC)c(OC)c(OC)c3)n2)cc1OC	21µM*	?	?	9%	4%
CCc1ccc2c(c1)C(=O)CCC2	28%	.	0%	-3%	0%
Cc1cccc(-n2ccnc2SCC(=O)Nc2nccs2)c1C	-24%	?	1%	1%	1%
CCc1cccc(-n2c(=O)c3cccnc3n2CC(=O)Nc2ccc(F)c(C)c2)c1	-14%	.	-2%	10%	-1%
Cc1cc(N2CCN(C)CC2)nc2ccc(NC(=O)Nc3ccccc3Cl)cc12	?	.	-13%	-15%	6%
CCn1c(CN2CCOCC2)nc2cc(NC(=O)c3ccc([N+](=O)[O-])cc3)ccc21	9.2µM*	.	0%	-3%	-1%
COc1ccc(CN2CCN(C(=O)c3cccc4ccccc34)CC2)cc1OC	-1%	12µM*	2%	2%	0%
COC(=O)c1[nH]c2ccccc2c1NC(=O)CN1CCC(C(N)=O)(N2CCCCC2)CC1	.	6.5µM*	-6%	-3%	2%
CCN(CC(=O)NC1CCS(=O)(=O)C1)c1nc(-c2ccccc2)nc2ccccc12 (stereo not drawn)	5%	13µM*	-7%	-1%	3%
Cc1ccc(S(=O)(=O)N2CCOC2CNC(=O)C(=O)NCCc2ccccc2)cc1 (stereo not drawn)	-29%	-26%	0%	5%	3%

Assay outcomes deposited in PubChem BioAssay by National Center for Advancing Translational Sciences (NCATS).
